Source: PubChem BioAssay
Shiga inhibitor = blocks Shiga toxin action in Vero cells | Vero cells, Shiga toxin protein synthesis inhibition reporter | inhibition, % at 38.7 µM | hit rate 9.2% among 290,000; in the data active = inhibition mostly above about 28%, no sharp cut-off; inactive = mostly below about 43%
CHX counter = counter-screen hit for Shiga toxin inhibitors, cycloheximide; cell reporter, cycloheximide protein synthesis inhibition counterscreen; max response, %; AID 2314; hit rate 12% among 300,000; in the data active = max response mostly above about 13%, no sharp cut-off; inactive = mostly below about 14%; note: read at 38.3 µM for the half of the compounds with a filed dose
NS1 inh = inhibitors of influenza NS1 protein function; AID 2326; Potency, µM (doses to about 46.1 µM); hit rate 0.4% among 270,000; calls by dose curve; note: actives are rising curves; nearly all actives have a fitted effect of over 50% in size
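In this qHTS, NS1 from influenza A is expressed in budding yeast, where it slows growth. Cells are switched from glucose to 2% galactose medium (pH 6.0, -URA), treated with compound, and growth recovery is read at OD600.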
Pf growth 96h = inhibits malaria parasite growth, 96 h; hit rate 6.9% among 320,000; AID 504834; P. falciparum luciferase reporter growth, 96 h; Potency, µM (top dose mostly 28.7 µM), usual class: inhibitors
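Plates of compound plus infected erythrocytes (2% hematocrit, 0.05% parasitemia final) incubate 96 hours, 37 C, 5% CO2. Detection reagent added; reduced luminescence from the parasites' luciferase reporter flags inhibition.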
Pf growth 48h = P. falciparum growth inhibition at 48 hours (one generation); P. falciparum luciferase growth in erythrocytes, 48 h; Potency, µM (highest dose often 28.7 µM), hits mostly inhibitors; hit rate 5.9% among 310,000; AID 504832
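A one-generation exposure of luciferase-tagged malaria parasites in RPMI 1640/Albumax erythrocyte culture, 37 C and 5% CO2. Inhibition is inferred from decreased luminescence after adding detection reagent.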
Large screens that a line does not name were inactive. Shown are actives, neighbours in structure and some others; about 21% of the full set was active somewhere. Unless noted, calls come from the whole dose curve; as a rule, active = well fitted inhibition curve with a large enough effect; inconclusive = small, poorly fitted or top-dose-only effect, or another doubt; inactive = no such curve, though single readings can be large or run the other way.

O=C(c1ccc2c(c1)OCO2)C1CCCN(C2CCN(CCc3ccccc3)CC2)C1 (configuration not stated)	Pf growth 48h 2.6µM
Cc1ccc(NC(=O)N2CCC(C(=O)NCc3ccccc3)CC2)cc1	Pf growth 48h inconclusive
CCNC(=S)N/N=C/c1ccco1	Pf growth 96h inconclusive (no result: Pf growth 48h)
O=C(CSc1nnnn1-c1ccc2c(c1)OCCO2)c1cccc2c1OCCO2	CHX counter 33
CCc1ccc(C(=O)CN2C(=O)NC(C)(CCc3ccccc3)C2=O)cc1 (configuration not stated)	none
C=CCn1c(NCc2ccccc2)nc2ccccc21	CHX counter 16
Cc1[nH]c2ccc(F)cc2c(=O)c1SC(F)(F)C(F)C(F)(F)F (configuration not stated)	none (no result: Pf growth 48h)
COc1ccc(N2C(=O)c3ccccc3NC2c2ccccc2O)cc1 (configuration not stated)	Shiga inhibitor 56.5, CHX counter 42.6
COc1ccc(-n2c(C)cc(/C=C3\C(=N)N4N=C(CC(=O)N5CCOCC5)SC4=NC3=O)c2C)cc1	NS1 inh inconclusive, Pf growth 96h 13µM, Pf growth 48h 13µM
COc1ccccc1N(CC(=O)N(CC(C)C)CC(C)C)S(=O)(=O)c1cccs1	Pf growth 96h inconclusive, Pf growth 48h inconclusive
CCC(C)(C)n1nnnc1C(c1ccccc1OC)N1CCN(C(=O)c2ccco2)CC1 (configuration not stated)	CHX counter 11.2, Pf growth 48h 1.85µM
Cc1ccc(Nc2nnc(SCC(=O)Nc3ccccc3[N+](=O)[O-])s2)cc1	Pf growth 96h 10µM
CCN(CC)C(=S)SCC(=O)NC12CC3CC(CC(C3)C1)C2	none
Cc1ccc(C(=O)Nc2ccc3c(c2)CCC3)cc1S(=O)(=O)N1CCOCC1	Shiga inhibitor 98.0, CHX counter 33.5 (no result: NS1 inh)
CC(=O)NCCCc1c[nH]c2ccc(Cl)cc12	none
Cc1ccc(-n2ncc3c(NCc4ccco4)ncnc32)c(C)c1	CHX counter 16, Pf growth 96h inconclusive
COC(=O)c1ccccc1NC(=O)CSc1nnc(CNS(=O)(=O)c2ccc(C)cc2)n1C	none (no result: Pf growth 96h)
O=[N+]([O-])c1ccc(N2CCN(C(=S)c3cccc([N+](=O)[O-])c3)CC2)cc1	NS1 inh inconclusive, Pf growth 96h inconclusive
O=C(NCCCN1CCCC1=O)c1ccc(OCc2ccccc2)cc1	CHX counter 28.0 (no result: Pf growth 48h)
O=C(c1cc(Cl)cc(Cl)c1)N1CCN(c2cc(C(F)(F)F)nc3ccccc23)CC1	Pf growth 96h 1.3µM, Pf growth 48h 3.7µM
COc1cc(NC2c3ccccc3C(=O)N2Cc2ccc3c(c2)OCO3)cc(OC)c1OC (configuration not stated)	Pf growth 96h inconclusive (no result: Pf growth 48h)
Cc1cn2c(nc(=O)c3cccnc32)s1	none
COc1ccc(C(C(=O)NC2CCCCC2)N(CC2CCCO2)C(=O)CNC(=O)c2ccco2)cc1 (configuration not stated)	none
COc1ccc(OCCNC(=O)c2ccccc2Cl)cc1	Pf growth 96h inconclusive
COc1ccc(Cc2nnc(Nc3ccc4c(c3)OCCO4)[nH]c2=O)cc1	Pf growth 96h inconclusive (no result: NS1 inh)
COc1ccccc1NC(=O)C/C(C)=N/NC(=O)COc1c(Br)cc(Br)cc1OC	none (no result: NS1 inh)
O=[N+]([O-])c1ccc(CSc2nnc(-c3cccnc3)o2)cc1	none
COc1cc(NC(=O)c2ccccn2)cc(OC)c1OC	none (no result: NS1 inh)
O=[N+]([O-])c1cccc(CSc2nnc3ccccn23)c1	none
Cc1cc(=O)oc2cc(OCC(=O)Nc3ccccc3C(=O)O)ccc12	none
CC(=O)C1C(c2ccc(F)cc2)NC(=O)NC1(O)C(F)(F)F (configuration not stated)	Pf growth 96h inconclusive
COc1cc(NC(=O)c2cnc(N)s2)cc(C(=O)Nc2cccc(C(F)(F)F)c2)c1	Pf growth 96h 3.3µM, Pf growth 48h 2.6µM
O=c1[nH]c(=O)n(Cc2ccco2)c2c1C(C(F)(F)F)(C(F)(F)F)N=C(CCc1ccccc1)N2	Pf growth 96h 2.3µM, Pf growth 48h inconclusive
COc1cccc2c(=O)c(C/C=C(/C)Cl)c(C)[nH]c12	Pf growth 48h 0.738µM (no result: Pf growth 96h)
C/C(=N\NC(=O)c1c[nH]c2ccccc12)c1ccc(C)o1	Pf growth 96h 0.93µM (no result: Pf growth 48h)
Cn1c2ccccc2c2cc(/C=N/NC(=O)c3ccc(N)cc3)ccc21	Pf growth 96h inconclusive, Pf growth 48h 13.1µM
C1=C(c2cccc3ccccc23)N2CCN=C2S1	Pf growth 96h 13.1µM, Pf growth 48h inconclusive
CCOC(=O)CSc1cc(C)nc2ccc(OC)cc12	Pf growth 48h inconclusive
CCOC(=O)N1CCN(C(=O)Cn2nc(-c3ccc(Cl)cc3)ccc2=O)CC1	none
CN(C)c1c(F)cc(-c2nn[nH]n2)cc1F	none
O=C(Nc1ccc(N2CCN(C(=O)c3ccco3)CC2)cc1)c1cc(Br)ccc1Cl	Pf growth 96h 10.4µM, Pf growth 48h 13.1µM (no result: Shiga inhibitor, CHX counter, NS1 inh)
Cc1ccccc1Nc1scc(-c2ccc(Cl)cc2)[n+]1-c1ccccc1C	Pf growth 96h inconclusive, Pf growth 48h inconclusive (no result: NS1 inh)
O=C1CCc2cc(S(=O)(=O)NCCCC(=O)N3CCN(Cc4ccc5c(c4)OCO5)CC3)ccc2N1	Pf growth 96h 13µM (no result: NS1 inh)
C=CCSc1nc(-c2ccc(OC)cc2)c(C#N)c(=O)n1CC=C	Pf growth 48h inconclusive
O=C(Cc1ccc(F)cc1)Nc1ccc(F)c([N+](=O)[O-])c1	Pf growth 96h inconclusive
Cc1nn(-c2ccccc2)cc1/C=N/NC(=O)c1cccs1	Shiga inhibitor 102.3, CHX counter 44.3
Cn1c(-c2ccccc2)c(/C=N/NC(=O)c2ccc(O)cc2)c2ccccc21	Shiga inhibitor 86.8, CHX counter 33.6, Pf growth 96h inconclusive
Nc1ccc(N2CCCCCC2)cc1	Pf growth 96h inconclusive, Pf growth 48h 0.415µM
Oc1ccc(COCc2ccc(F)cc2)c2cccnc12	Pf growth 96h 4.15µM, Pf growth 48h 2.94µM (no result: Shiga inhibitor, CHX counter, NS1 inh)
O=S(=O)(Nc1ncccn1)c1ccc(NC(=S)NCCc2ccccc2)cc1	Pf growth 48h inconclusive (no result: NS1 inh)
Cc1cc2nc(-c3ccccn3)c(-c3ccccn3)nc2cc1C	CHX counter 18
COc1cccc2c(=O)c(SC(F)(F)C(F)C(F)(F)F)c(C)[nH]c12 (configuration not stated)	Shiga inhibitor 52.0, Pf growth 96h 3.7µM, Pf growth 48h 6.57µM
Cc1cc(Br)ccc1NS(=O)(=O)c1c(C)[nH]c(=O)[nH]c1=O	Pf growth 96h 5.2µM
O=C(CCCl)Nc1nc2c(s1)CCc1ccccc1-2	Pf growth 96h 2.1µM, Pf growth 48h inconclusive
CCOC(=O)N1CCC(NC(=O)C2CCN(C(=O)c3cc4sccc4n3CC)CC2)CC1	Pf growth 48h inconclusive
CCOc1ccccc1NC(=O)C1CCN(C(=O)Cc2ccccc2)CC1	Pf growth 96h inconclusive, Pf growth 48h inconclusive (no result: NS1 inh)
CCCC1(C)Nc2ccccc2-c2nc3ccccc3n21 (configuration not stated)	Shiga inhibitor 81.3, CHX counter 52.8, Pf growth 96h 2.08µM, Pf growth 48h inconclusive
CCN(CC)S(=O)(=O)c1ccc(N2CCOCC2)c(NC(=O)c2cc(=O)[nH]c3ccccc23)c1	none
Cc1ccc(C(=O)Nc2ccc(C(=O)O)cc2NC(=O)c2ccc(C)cc2)cc1	none
Cc1ccccc1CN1CCN(Cc2cc(=O)c3ccccc3[nH]2)CC1CCO (configuration not stated)	none
